# Laboratory results as given in PubChem BioAssay (NCI).
# Compounds without any hit were thinned out: in the full panel of roughly 79,000, 15% have a hit. Unmarked numbers belong to inactive results. Activity calls are given as the source filed them. Cut-off read from the data, not from the text of the source: active = growth inhibition above about 70%; inactive = the rest.
# How the values were obtained:
# [1] = NCI Yeast Anticancer Drug Screen. Data for the rad52 strain (AID 147);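 note: 0% = growth of vehicle-treated control cultures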; settings: S. cerevisiae rad52 mutant growth inhibition, active compounds read high
# Method in brief: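 Inhibition of yeast growth, referenced to vehicle controls, was the measured output for a strain with defective DNA damage repair.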
# [2] = NCI Yeast Anticancer Drug Screen. Data for the wt1 strain (AID 149);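 note: 0% = growth of vehicle-treated wt1 cultures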; settings: S. cerevisiae wt1 strain (SPY 50644) growth inhibition, active compounds read high
# Method in brief: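 Readout: yeast growth inhibition, normalised to vehicle controls, in the wt1 strain exposed to test compounds.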
# [3] = NCI Yeast Anticancer Drug Screen. Data for the rad50EPP+ strain (AID 151);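 note: 0% = growth of vehicle-treated control cultures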; settings: S. cerevisiae rad50 mutant strain, active compounds read high
# Method in brief: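 Genetically defined yeast (rad50EPP+, DNA damage repair alteration) is grown with compound, and inhibition of growth is expressed relative to vehicle-treated controls.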
# [4] = NCI Yeast Anticancer Drug Screen. Data for the mgt1 strain (AID 153); settings: S. cerevisiae mgt1 mutant growth inhibition, active compounds read high
# Method in brief: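 In the mgt1 strain, test compounds were added and growth inhibition was determined relative to vehicle-treated controls.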
# [5] = NCI Yeast Anticancer Drug Screen. Data for the rad50 strain (AID 155);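 note: 0% = growth of vehicle-only cultures of the same strain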; settings: S. cerevisiae rad50 strain growth inhibition, active compounds read high
# Method in brief: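 Compounds were tested on a yeast strain with an engineered DNA damage repair alteration; the reported value is growth inhibition normalised to vehicle treatment.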
# [6] = NCI Yeast Anticancer Drug Screen. Data for the mec2-1 strain (AID 157); settings: S. cerevisiae mec2-1 strain, active compounds read high
# Method in brief: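 Each compound was tested on mec2-1 yeast, a strain altered in DNA damage repair or cell cycle control. Growth inhibition is reported relative to vehicle.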
# [7] = NCI Yeast Anticancer Drug Screen. Data for the rad14 strain (AID 159);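 note: 0% = growth of vehicle-treated control cultures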; settings: S. cerevisiae rad14 strain growth inhibition, active compounds read high
# Method in brief: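 Compound-treated yeast with a defined DNA-repair lesion; growth inhibition normalised to vehicle-treated cultures.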
# [8] = NCI Yeast Anticancer Drug Screen. Data for the sgs1 mgt1 strain (AID 161);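 note: 0% = growth of cultures given vehicle only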; settings: S. cerevisiae sgs1 mgt1 strain, active compounds read high
# Method in brief: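 Test agents were incubated with a DNA-repair-mutant yeast strain. Growth was then read and compared against vehicle-treated controls.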
# [9] = NCI Yeast Anticancer Drug Screen. Data for the cln2 rad14 strain (AID 165);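 note: 0% = growth equal to vehicle treated cultures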; settings: S. cerevisiae cln2 rad14 strain, active compounds read high
# Method in brief: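 Test compounds were added to cln2 rad14 yeast cultures; inhibition of growth was then determined by comparison with vehicle treatment.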
# [10] = NCI Yeast Anticancer Drug Screen. Data for the bub3 strain (AID 167); settings: S. cerevisiae bub3 mutant strain, active compounds read high
# Method in brief: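 Growth of a checkpoint-deficient yeast mutant is measured after compound exposure. Values represent inhibition relative to vehicle.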
# [11] = NCI Yeast Anticancer Drug Screen. Data for the wt2 strain (AID 169);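 note: 0% = growth of vehicle-treated yeast cultures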; settings: S. cerevisiae wt2 strain growth inhibition, active compounds read high
# Method in brief: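 The panel's yeast strains carry defined changes in DNA repair or cell cycle genes. Each strain is grown with compound, and growth loss is scored relative to vehicle.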
# [12] = NCI Yeast Anticancer Drug Screen. Data for the mlh1 strain (AID 171);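 note: 0% = growth of vehicle-treated control cultures of the same strain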; settings: S. cerevisiae mlh1 strain growth inhibition, active compounds read high
# Method in brief: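 Inhibition values reflect reduced yeast growth in the presence of compound, referenced to vehicle controls, using a strain chosen for its alteration in DNA repair or cell cycle control.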
# [13] = NCI Yeast Anticancer Drug Screen. Data for the mlh1 rad18 strain (AID 175); settings: S. cerevisiae mlh1 rad18 strain growth inhibition, active compounds read high
# Method in brief: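 Inhibition values reflect reduced growth of mutant yeast versus vehicle-treated controls following compound exposure; the mutations affect DNA damage repair.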
# [14] = NCI Yeast Anticancer Drug Screen. Data for the rad18 strain (AID 177); settings: S. cerevisiae rad18 mutant growth inhibition, active compounds read high
# Method in brief: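 Steps: expose repair-mutant yeast to compound; measure growth; express as inhibition relative to vehicle control.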
# [15] = NCI Yeast Anticancer Drug Screen. Data for the sgs1 strain (AID 173);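 note: 0% = growth of vehicle-only control cultures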; settings: S. cerevisiae sgs1 mutant, active compounds read high
# Method in brief: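 Vehicle-treated cultures served as reference for growth inhibition of a yeast strain altered in DNA damage repair or cell cycle control after compound exposure.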
# [16] = at 5.0 µM (retest, dose inferred, filed as 0.5)
# [17] = at 50.0 µM (retest, dose inferred, filed as 5.0)
structure (smiles),measurement,setting,value
COc1cccc(C(NC2=NCCC=N2)c2cc3c(cc2O)OCO3)c1O (stereo unspecified),growth inhibition,[1]; at 1.2 µM,-1%
same,growth inhibition,[1]; at 3.7 µM,2%
same,growth inhibition,[1]; at 11.0 µM,21%
same,growth inhibition,[1]; at 33.0 µM,56%
same,growth inhibition,[1]; at 100.0 µM,66%
same,growth inhibition,[2]; at 1.2 µM,-2%
same,growth inhibition,[2]; at 3.7 µM,-4%
same,growth inhibition,[2]; at 11.0 µM,2%
same,growth inhibition,[2]; at 33.0 µM,5%
same,growth inhibition,[2]; at 100.0 µM,8%
same,growth inhibition,[3]; at 1.2 µM,-9%
same,growth inhibition,[3]; at 3.7 µM,-9%
same,growth inhibition,[3]; at 11.0 µM,-4%
same,growth inhibition,[3]; at 33.0 µM,6%
same,growth inhibition,[3]; at 100.0 µM,9%
same,growth inhibition,[4]; at 1.2 µM,-1%
same,growth inhibition,[4]; at 3.7 µM,-5%
same,growth inhibition,[4]; at 11.0 µM,12%
same,growth inhibition,[4]; at 33.0 µM,-22%
same,growth inhibition,[4]; at 100.0 µM,10%
same,growth inhibition,[5]; at 1.2 µM,-1%
same,growth inhibition,[5]; at 3.7 µM,-1%
same,growth inhibition,[5]; [16],-11%
same,growth inhibition,[5]; at 11.0 µM,-36%
same,growth inhibition,[5]; at 33.0 µM,26%
same,growth inhibition,[5]; [17],72% (active)
same,growth inhibition,[5]; at 50.0 µM,41.8%
same,growth inhibition,[5]; at 100.0 µM,39%
same,growth inhibition,[6]; at 1.2 µM,1%
same,growth inhibition,[6]; at 3.7 µM,-3%
same,growth inhibition,[6]; [16],-20%
same,growth inhibition,[6]; at 11.0 µM,7%
same,growth inhibition,[6]; at 33.0 µM,15%
same,growth inhibition,[6]; [17],61%
same,growth inhibition,[6]; at 50.0 µM,23.6%
same,growth inhibition,[6]; at 100.0 µM,22%
same,growth inhibition,[7]; at 1.2 µM,6%
same,growth inhibition,[7]; at 3.7 µM,5%
same,growth inhibition,[7]; at 11.0 µM,8%
same,growth inhibition,[7]; at 33.0 µM,12%
same,growth inhibition,[7]; at 100.0 µM,29%
same,growth inhibition,[8]; [16],-47%
same,growth inhibition,[8]; [17],77% (active)
same,growth inhibition,[8]; at 50.0 µM,72.3% (active)
same,growth inhibition,[9]; [16],26%
same,growth inhibition,[9]; [17],13%
same,growth inhibition,[9]; at 50.0 µM,44.6%
same,growth inhibition,[10]; at 1.2 µM,-9%
same,growth inhibition,[10]; at 3.7 µM,-3%
same,growth inhibition,[10]; [16],-57%
same,growth inhibition,[10]; at 11.0 µM,-3%
same,growth inhibition,[10]; at 33.0 µM,-1%
same,growth inhibition,[10]; [17],73% (active)
same,growth inhibition,[10]; at 50.0 µM,37.5%
same,growth inhibition,[10]; at 100.0 µM,5%
same,growth inhibition,[11]; at 1.2 µM,0%
same,growth inhibition,[11]; at 3.7 µM,1%
same,growth inhibition,[11]; at 11.0 µM,5%
same,growth inhibition,[11]; at 33.0 µM,18%
same,growth inhibition,[11]; at 100.0 µM,25%
same,growth inhibition,[12]; at 1.2 µM,-4%
same,growth inhibition,[12]; at 3.7 µM,-3%
same,growth inhibition,[12]; at 11.0 µM,2%
same,growth inhibition,[12]; at 33.0 µM,3%
same,growth inhibition,[12]; at 100.0 µM,4%
same,growth inhibition,[13]; [16],-31%
same,growth inhibition,[13]; [17],72% (active)
same,growth inhibition,[13]; at 50.0 µM,49.2%
same,growth inhibition,[14]; at 1.2 µM,-2%
same,growth inhibition,[14]; at 3.7 µM,0%
same,growth inhibition,[14]; at 11.0 µM,9%
same,growth inhibition,[14]; at 33.0 µM,23%
same,growth inhibition,[14]; at 100.0 µM,56%
CC(C)S(=O)(=O)/C=C\S(=O)(=O)C(C)C,growth inhibition,[1]; at 1.2 µM,-5%
same,growth inhibition,[1]; at 3.7 µM,-7%
same,growth inhibition,[1]; at 11.0 µM,23%
same,growth inhibition,[1]; at 33.0 µM,75% (active)
same,growth inhibition,[1]; at 100.0 µM,97% (active)
same,growth inhibition,[2]; at 1.2 µM,1%
same,growth inhibition,[2]; at 3.7 µM,19%
same,growth inhibition,[2]; at 11.0 µM,44%
same,growth inhibition,[2]; at 33.0 µM,87% (active)
same,growth inhibition,[2]; at 100.0 µM,98% (active)
same,growth inhibition,[3]; at 1.2 µM,-1%
same,growth inhibition,[3]; at 3.7 µM,-11%
same,growth inhibition,[3]; at 11.0 µM,5%
same,growth inhibition,[3]; at 33.0 µM,26%
same,growth inhibition,[3]; at 100.0 µM,25%
same,growth inhibition,[4]; at 1.2 µM,1%
same,growth inhibition,[4]; at 3.7 µM,-5%
same,growth inhibition,[4]; at 11.0 µM,15%
same,growth inhibition,[4]; at 33.0 µM,63%
same,growth inhibition,[4]; at 100.0 µM,96% (active)
same,growth inhibition,[5]; at 1.2 µM,-5%
same,growth inhibition,[5]; at 3.7 µM,-5%
same,growth inhibition,[5]; [16],-138%
same,growth inhibition,[5]; at 11.0 µM,14%
same,growth inhibition,[5]; at 33.0 µM,83% (active)
same,growth inhibition,[5]; [17],74% (active)
same,growth inhibition,[5]; at 50.0 µM,64.8%
same,growth inhibition,[5]; at 100.0 µM,97% (active)
same,growth inhibition,[6]; at 1.2 µM,1%
same,growth inhibition,[6]; at 3.7 µM,2%
same,growth inhibition,[6]; [16],-45%
same,growth inhibition,[6]; at 11.0 µM,7%
same,growth inhibition,[6]; at 33.0 µM,58%
same,growth inhibition,[6]; [17],69%
same,growth inhibition,[6]; at 50.0 µM,62.8%
same,growth inhibition,[6]; at 100.0 µM,93% (active)
same,growth inhibition,[7]; at 1.2 µM,-3%
same,growth inhibition,[7]; at 3.7 µM,9%
same,growth inhibition,[7]; at 11.0 µM,36%
same,growth inhibition,[7]; at 33.0 µM,55%
same,growth inhibition,[7]; at 100.0 µM,99% (active)
same,growth inhibition,[8]; [16],-56%
same,growth inhibition,[8]; [17],76% (active)
same,growth inhibition,[8]; at 50.0 µM,72% (active)
same,growth inhibition,[9]; [16],-50%
same,growth inhibition,[9]; [17],-3%
same,growth inhibition,[9]; at 50.0 µM,-17.3%
same,growth inhibition,[10]; at 1.2 µM,-4%
same,growth inhibition,[10]; at 3.7 µM,1%
same,growth inhibition,[10]; [16],-71%
same,growth inhibition,[10]; at 11.0 µM,5%
same,growth inhibition,[10]; at 33.0 µM,52%
same,growth inhibition,[10]; [17],81% (active)
same,growth inhibition,[10]; at 50.0 µM,50.6%
same,growth inhibition,[10]; at 100.0 µM,92% (active)
same,growth inhibition,[11]; at 1.2 µM,5%
same,growth inhibition,[11]; at 3.7 µM,15%
same,growth inhibition,[11]; at 11.0 µM,44%
same,growth inhibition,[11]; at 33.0 µM,90% (active)
same,growth inhibition,[11]; at 100.0 µM,99% (active)
same,growth inhibition,[12]; at 1.2 µM,-8%
same,growth inhibition,[12]; at 3.7 µM,-1%
same,growth inhibition,[12]; at 11.0 µM,1%
same,growth inhibition,[12]; at 33.0 µM,64%
same,growth inhibition,[12]; at 100.0 µM,96% (active)
same,growth inhibition,[15]; at 1.2 µM,-5%
same,growth inhibition,[15]; at 3.7 µM,-8%
same,growth inhibition,[15]; at 11.0 µM,30%
same,growth inhibition,[15]; at 33.0 µM,80% (active)
same,growth inhibition,[15]; at 100.0 µM,98% (active)
same,growth inhibition,[13]; [16],-133%
same,growth inhibition,[13]; [17],85% (active)
same,growth inhibition,[13]; at 50.0 µM,82.8% (active)
same,growth inhibition,[14]; at 1.2 µM,-2%
same,growth inhibition,[14]; at 3.7 µM,5%
same,growth inhibition,[14]; at 11.0 µM,19%
same,growth inhibition,[14]; at 33.0 µM,78% (active)
same,growth inhibition,[14]; at 100.0 µM,93% (active)
